Bioassay records as filed in PubChem.
Only some compounds are listed: those with a hit (about 1.3% of all), similar ones and a draw of the others.
SRC3 inh – human NCOA3 inhibition. Q9Y6Q9. inhibition, % at 3.6 µM. HEK293 GAL4-SRC3 luciferase reporter, luminescence. AID 588352. 360,000 compounds, 0.17% hits;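 active means inhibition above a per-campaign cutoff, the mean of all compounds plus 3 SD, cut at about 60% in these data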;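 further: 0% = DMSO-treated cells and 100% = gossypol-treated cells at 36 µM; higher means less SRC3-driven luciferase light from the GAL4 reporter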
Target sequence (Q9Y6Q9 whole entry, looked up, the tested form may be a part): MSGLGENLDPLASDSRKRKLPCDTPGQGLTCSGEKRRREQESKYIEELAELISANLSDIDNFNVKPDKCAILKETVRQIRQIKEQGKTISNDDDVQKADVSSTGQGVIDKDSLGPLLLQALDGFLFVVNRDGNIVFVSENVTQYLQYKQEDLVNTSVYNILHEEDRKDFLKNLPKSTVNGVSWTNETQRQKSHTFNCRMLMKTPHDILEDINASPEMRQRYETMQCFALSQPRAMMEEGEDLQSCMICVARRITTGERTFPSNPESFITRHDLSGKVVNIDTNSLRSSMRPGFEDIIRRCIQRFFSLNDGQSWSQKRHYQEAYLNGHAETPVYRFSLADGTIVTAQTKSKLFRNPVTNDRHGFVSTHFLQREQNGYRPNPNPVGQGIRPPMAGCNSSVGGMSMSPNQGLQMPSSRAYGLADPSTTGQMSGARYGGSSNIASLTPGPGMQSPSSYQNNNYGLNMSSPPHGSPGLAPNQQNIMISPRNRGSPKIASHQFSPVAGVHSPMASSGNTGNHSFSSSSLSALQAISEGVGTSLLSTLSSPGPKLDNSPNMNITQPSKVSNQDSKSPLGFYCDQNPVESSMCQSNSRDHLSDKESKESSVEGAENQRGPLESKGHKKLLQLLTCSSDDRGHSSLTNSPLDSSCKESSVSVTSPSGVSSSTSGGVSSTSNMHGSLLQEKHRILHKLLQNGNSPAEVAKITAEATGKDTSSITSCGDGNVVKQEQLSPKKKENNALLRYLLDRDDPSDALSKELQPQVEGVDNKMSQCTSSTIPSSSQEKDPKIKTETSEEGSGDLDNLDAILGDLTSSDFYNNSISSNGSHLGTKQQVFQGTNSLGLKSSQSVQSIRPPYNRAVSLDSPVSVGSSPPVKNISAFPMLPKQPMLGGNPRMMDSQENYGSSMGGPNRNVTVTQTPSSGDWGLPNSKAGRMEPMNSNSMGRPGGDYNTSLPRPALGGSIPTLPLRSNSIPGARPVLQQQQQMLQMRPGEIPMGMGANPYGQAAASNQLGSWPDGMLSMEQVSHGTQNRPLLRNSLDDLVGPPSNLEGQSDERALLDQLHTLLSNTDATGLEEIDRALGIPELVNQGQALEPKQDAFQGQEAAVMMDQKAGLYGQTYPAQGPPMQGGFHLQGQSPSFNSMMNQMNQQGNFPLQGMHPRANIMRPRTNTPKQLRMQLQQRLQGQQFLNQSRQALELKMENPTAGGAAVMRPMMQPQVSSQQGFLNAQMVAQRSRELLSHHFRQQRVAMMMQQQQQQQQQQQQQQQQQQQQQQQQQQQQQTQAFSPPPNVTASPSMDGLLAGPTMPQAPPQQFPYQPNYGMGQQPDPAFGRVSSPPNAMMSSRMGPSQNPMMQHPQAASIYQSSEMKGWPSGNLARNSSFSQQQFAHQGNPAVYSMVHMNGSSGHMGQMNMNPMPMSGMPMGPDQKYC
NR5A2 inv ag – NR5A2 inverse agonism in reporter assay | 360,000 compounds, 0.13% hits | HEK293T StAR-luciferase reporter, LRH-1 transfected, 24 h | AID 602396 | inhibition, % at 3.6 µM;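 active means inhibition above the mean inhibition of all tested compounds plus 3 SD, cut at about 73% in these data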;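 further: 0% = DMSO wells and 100% = reporter-only cells lacking LRH-1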
COUP-TFII inh – blocks human COUP-TFII nuclear receptor; inhibition, % at 8.6 µM; AID 686940; P24468; 370,000 compounds, 0.7% hits; HEK293T NGFI-A luciferase reporter, luminescence;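 active means inhibition above a per-plate cutoff, mean inhibition of test wells between control levels plus 3 SD, cut at about 38% in these data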;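 further: cells cotransfected with COUP-TFII expression vector driving the NGFI-A reporter; 0% = median of COUP-TF2 test wells and 100% = reporter-only cells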
NCOA1 inh – human NCOA1 inhibition; HEK293 GAL4-SRC1 luciferase reporter, luminescence; inhibition, % at 3.6 µM; 360,000 compounds, 0.12% hits; AID 588354;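 active means inhibition above the campaign mean plus 3 SD, with each screening campaign given its own cutoff, cut at about 60% in these data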;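 further: 0% = DMSO treated cells and 100% = gossypol at 36 µM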
SRC2 inh – human SRC2 (NCOA2) inhibition | Q15596 | HEK293 GAL4-SRC2 luciferase reporter, luminescence | inhibition, % at 9 µM | 370,000 compounds, 0.17% hits | AID 651957;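 active means inhibition above the mean inhibition of all tested compounds plus 3 SD, set per campaign, cut at about 52% in these data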;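 further: 0% = DMSO treated cells and 100% = cells given Gossypol at 36 µM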
Gli-Sufu antag – antagonists of Gli-Sufu signaling. 340,000 compounds, 0.74% hits. Sufu-KO-LIGHT fibroblasts, Gli luciferase reporter luminescence. inhibition, % at 5 µM;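 active means inhibition above about 55%, limit read from the data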;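 further: 0% = DMSO-treated cells and 100% = wells with medium but no cells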
Gli-Sufu confirm – Gli-SUFU antagonism confirmation, single concentration; shares compounds with Gli-Sufu antag; Sufu-KO-LIGHT cells, Gli luciferase reporter, luminescence; inhibition, % at 5 µM; 2,500 compounds, 40% hits; AID 602428;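 active means mean inhibition at 5 µM reaching about 45%, limit read from the data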;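 further: plate controls were DMSO-treated cells for no effect and wells lacking cells for full effect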
SufuKO cytotox – counter-screen for Gli-SUFU antagonists: cytotoxicity; shares compounds with Gli-Sufu antag; Sufu-KO-LIGHT cells cytotoxicity, ATP luminescence; cytotoxicity, % at 5 µM; 2,500 compounds, 32% hits; AID 651994;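 active means mean cytotoxicity at 5 µM above about 25%, limit read from the data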;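 further: cells exposed to compound overnight for roughly 16 to 18 hours; plate controls were DMSO wells with cells for no effect and medium without cells for full effect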
Wnt3a cs – inhibits Wnt3a reporter, counter-screen for Gli-SUFU antagonists | shares compounds with Gli-Sufu antag | Wnt-LIGHT cells, Wnt3a-driven luciferase reporter, luminescence | inhibition, % at 6.25 µM | 2,500 compounds, 20% hits | AID 651995;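 active means mean inhibition above about 25%, limit read from the data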
An asterisk follows results filed as active; . = not tested or not shown.

SMILES | SRC3 inh | NR5A2 inv ag | COUP-TFII inh | NCOA1 inh | SRC2 inh | Gli-Sufu antag | Gli-Sufu confirm | SufuKO cytotox | Wnt3a cs
COc1ccc(-n2c(=O)/c(=C\c3cccs3)s/c2=C(/C#N)C(=O)N2CCN(C)CC2)cc1 | 9 | -4 | -8 | -11 | -4 | 57* | 10 | 13 | -16
O=C(Nc1cccc([N+](=O)[O-])c1)NC1CCCCN(Cc2cccc(Cl)c2)C1=O (stereo not drawn) | . | . | 22 | . | 7 | . | . | . | .
Cc1cc(C)cc(C(=O)OCC(=O)NCc2cccs2)c1 | 17 | 16 | 0 | 7 | 8 | -10 | . | . | .
CC1CC(C)CN(c2nc(NCc3ccco3)nc(N)c2[N+](=O)[O-])C1 (stereo not drawn) | 34 | 14 | -5 | 14 | 19 | 7 | . | . | .
CCC(C)CCN1C(N(C)C)=NC[C@@H]1CC(C)C (stereo partly drawn) | 10 | 15 | 2 | -3 | -18 | 71* | 56* | 16 | 18
COc1ccccc1C(=O)NC1CCCCN(Cc2cccc(C(F)(F)F)c2)C1=O (stereo not drawn) | . | . | 27 | . | 2 | . | . | . | .
COc1ccc(/C=N/Nc2nnc(-c3ncc[nH]3)c3ccccc23)cc1 | 8 | 13 | . | -6 | . | -35 | . | . | .
COC(=O)C(C)Sc1nc2c(cnn2-c2ccc(Cl)cc2)c(=O)[nH]1 (stereo not drawn) | 6 | -9 | 2 | 9 | -28 | 60* | 16 | 7 | 1
CC1=CC(C)(C)N(S(=O)(=O)c2ccc(F)cc2)c2ccccc21 | 12 | 11 | 15 | 17 | 7 | 4 | . | . | .
Nc1c(Cl)ncnc1N/N=C/c1ccnc2ccccc12 | -33 | -8 | -19 | -13 | -34 | -17 | . | . | .
CCn1c(SCC(=O)Nc2ccc(C(=O)OC)cc2)nnc1-c1cccc(Cl)c1 | . | . | 10 | . | -13 | . | . | . | .
COC(=O)CC#C[C@H](C)[C@@H](NS(C)(=O)=O)C1CCCCC1 | . | . | 6 | . | 5 | . | . | . | .
O=C1NC(c2cccc3ccccc23)Nc2ccc(Cl)cc21 (stereo not drawn) | 6 | 30 | -48 | -19 | 13 | 61* | 59* | 64* | -73
CC(SC(C)C(=O)NN=Cc1cccc(Cl)c1)C(=O)NN=Cc1cccc(Cl)c1 (stereo not drawn) | -10 | -7 | -1 | 10 | 3 | 7 | . | . | .
CCc1cccc2c(C(=O)COC(=O)c3nn(C)c(=O)c4ccccc34)c[nH]c12 | -29 | -20 | 7 | 1 | -21 | 99* | 30 | 6 | -86
CCOC(=O)c1c(C)[nH]c(C)c1S(=O)(=O)N(C)CC(=O)NCc1cccc(C)c1 | -7 | -3 | -12 | 4 | 7 | 51 | 5 | -4 | -23
CC(=O)NC1CCCCN(Cc2ccc(Cl)cc2)C1=O (stereo not drawn) | . | . | -18 | . | -60 | . | . | . | .
O=C(Nc1ccccc1O)c1nc(Cl)ccc1Cl | 18 | 9 | 4 | -13 | -34 | 50 | 36 | 22 | -20
NC(N)=NC(N)=Nc1ccc(SC(F)(F)F)cc1 | 22 | 22 | 4 | -5 | 27 | 67* | 72* | 28* | 94*
CCOC(=O)N1CCN(C(=O)Cn2ccc3c(OC)cccc3c2=O)CC1 | 9 | 10 | 6 | 16 | -4 | 54 | 21 | 0 | 10
O=C(c1ccc(Br)cn1)N1CCC(Oc2cccnc2)CC1 | . | . | 2 | . | 4 | . | . | . | .
Cc1nc2ncnn2c(N2CCN(C(c3ccccc3)c3ccccc3)CC2)c1C | 18 | 5 | -4 | 10 | 11 | 8 | . | . | .
COc1ccc(NC(=O)Cc2ccc(Cl)c(Cl)c2)cn1 | 9 | -3 | 10 | 6 | -21 | -12 | . | . | .
CCCCCC(=O)Nc1sc(C)c(C)c1C#N | 0 | -28 | -30 | -10 | -11 | 66* | 12 | 2 | -37
CCn1ncc(C2=NOC(C(=O)NCc3ccc(Cl)cc3)C2)c1C (stereo not drawn) | -13 | 18 | -31 | -5 | 24 | 50 | 50* | 45* | 1
SMILES | SRC3 inh | NR5A2 inv ag | COUP-TFII inh | NCOA1 inh | SRC2 inh | Gli-Sufu antag | Gli-Sufu confirm | SufuKO cytotox | Wnt3a cs
COC(=O)[C@@H](c1ccccc1)N(C)S(=O)(=O)c1cccc(S(=O)(=O)N(C)[C@@H](C(=O)OC)c2ccccc2)c1 | 27 | 19 | 8 | 2 | 26 | 57* | 33 | 33* | 22
NCc1ccc(OCCCN2CCC(C(O)(C3=CCCC3)c3ccccc3)CC2)cc1 (stereo not drawn) | . | . | 0 | . | 7 | . | . | . | .
CCC(C)NS(=O)(=O)c1ccc(S(=O)(=O)N2CCCC3(CCCCC3)C2)cc1 (stereo not drawn) | 9 | 13 | -3 | -4 | -4 | 53 | 43 | 26* | 6
COC(=O)[C@]12C[C@H](CC(=O)N3CCOCC3)C(=O)N(CCC3=CCCCC3)C1=C[C@H](C(C)(C)C)O[C@@H]2C | . | . | -15 | . | -29 | . | . | . | .
COc1nnc(-c2ccc(C)c(S(N)(=O)=O)c2)c2ccccc12 | 3 | 4 | 1 | -1 | -64 | 6 | . | . | .
CCOC(=O)c1ccc2c(c1)n(CC)c(/C=C/N(C)c1ccccc1)[n+]2CC | 31 | 0 | 3 | 26 | -1 | 83* | 86* | 31* | 33*
CCCN(CC1CC1)C(=O)CN1C(=O)C2CCCCN2C(=O)c2ccccc21 (stereo not drawn) | . | . | 5 | . | -18 | . | . | . | .
Cc1[nH]c2ccccc2c1CC(=O)Nc1ccc(Nc2cccnc2)c(-c2cc(F)cc(F)c2)c1 | . | . | 6 | . | 18 | . | . | . | .
C#CCNC(=O)C[C@@H]1C(=O)N(CCc2ccc(Cl)cc2)C2=CCCCC[C@]21C(=O)OC | . | . | -1 | . | 9 | . | . | . | .
COC(=O)[C@]12C[C@H](CC(=O)NCc3cccc4ccccc34)C(=O)N(CCC3=CCCCC3)C1=C[C@H](C(C)(C)C)O[C@@H]2C | . | . | 16 | . | -23 | . | . | . | .
O=C(c1cc2sccc2n1Cc1ccccc1)N1CCN(c2nc3ccccc3s2)CC1 | 42 | 11 | 27 | 19 | 5 | 58* | 68* | 33* | -18
CC(C)[C@H](NC(=O)c1ccc(Cl)c(Cl)c1)C(=O)N1CCC[C@H]1C(=O)NCCc1ccccc1Cl | . | . | -15 | . | 8 | . | . | . | .
Cc1[nH]c2ccccc2c1C(=O)CSc1nc2cc(S(=O)(=O)N3CCCCC3)ccc2o1 | 7 | 2 | 19 | 7 | 7 | 55* | 42 | 13 | 23
COc1ccc(C(=O)OCCN2CCN(C3CN(Cc4cn(Cc5cccc(F)c5)nn4)S(=O)(=O)C3)CC2)cc1OC (stereo not drawn) | . | . | 8 | . | 1 | . | . | . | .
COC(=O)c1ccc(C(=O)OC)c(NC(=O)CSc2nnc(-c3ccccc3Cl)o2)c1 | 3 | 22 | 7 | -8 | 3 | 98* | 10 | 17 | -14
